In the assay the test system is XIP peptide (Xip251-270). Description: compounds binding XIP fragment 251-270 – biochemical, small-molecule microarray, fluorescence 635/667 nm, 0.5 µg/mL protein, primary screen (AID 1183). The following applies: fluorescence 635 nm, higher = more signal.
In the case of `CC(C)=CCCC(C)=CCON=C1C[C@@H](O)[C@@H](O)[C@@H]2[C@@H]3C(=O)N(Cc4ccccc4)C(=O)[C@@H]3CC[C@H]12`, the composite z-score worked out at 0.419. Under `Cc1ccc(S(=O)(=O)n2c3ccccc3c3nnc(C(=O)c4ccccc4)nc32)cc1` stands 0.249. For the compound `CCCNC(=O)OC[C@H]1O[C@H](CCON=C(C)CCN2CCc3nc(CC)c(CC)cc3C2)C=C[C@@H]1Oc1ccc(OC)cc1`, the composite z-score came out at 0.27. Under `CC(C)=CCCC(C)=CCON=C1C[C@@H](O)[C@@H](O)[C@@H]2[C@@H]3C(=O)N(C[C@@H]4CCCO4)C(=O)[C@@H]3CC[C@H]12` stands 0.378; under `CO[C@@H]1COC(=O)[C@H](CCSC)NC(=O)CC=C[C@@H](C)COC(=O)[C@H](C)NC(=O)CC=C[C@H]1C`, 0.909; under `CO[C@H]1COC(=O)[C@@H](C)COC(=O)[C@H](C)NC(=O)CC=C[C@H]1C`, 0.564. Under `COc1ccc(COC(=O)NN=C2C[C@@H](O)[C@@H](O)[C@@H]3[C@@H]4C(=O)N(c5ccc(F)cc5F)C(=O)[C@@H]4CC[C@H]23)cc1` stands 0.393; under `COc1ccc(O[C@H]2C=C[C@@H](c3ccccc3)O[C@@H]2CON=CC[C@@H]2C=C[C@H](OC(C)=O)[C@@H](COC(C)=O)O2)cc1`, -0.104; under `CO[C@H]1COC(=O)[C@@H](C)COC(=O)[C@@H](OCc2ccccc2)C=C[C@@H]1C`, 0.204. `O=C1[C@H]2[C@H]3[C@H](O)[C@H](O)CC(=NO[C@@H]4O[C@H](CO)[C@@H](O)[C@H](O)[C@H]4O)[C@H]3CC[C@H]2C(=O)N1c1cccc(Oc2ccccc2)c1`: the composite z-score was determined as 0.538. Under `C=CC[C@@H]1C=C[C@H](ON=C2[C@H]3CCn4c(=O)n(-c5ccccc5)c(=O)n4[C@H]3[C@H](O)[C@@H]3O[C@H]23)[C@@H](CO)O1` stands 0.287. Under `CO[C@H]1COC(=O)CC=C[C@H](C)COC(=O)[C@@H](C)NC(=O)CC=C[C@@H]1C` stands 0.424. In the case of `C#CCCCON=C1C[C@@H](O)[C@@H](O)[C@@H]2[C@@H]3C(=O)N(C(C)(C)C)C(=O)[C@@H]3CC[C@@H]12` it was 0.109; in that of `Cc1ccc(S(=O)(=O)NC(CCc2ccccc2)CC(=O)C(C)(C)C)cc1` (stereo not given), -0.113. For the compound `COc1ccc(O[C@H]2C=C[C@@H](c3ccccc3)O[C@@H]2CON=C(C)CCC(=O)OC[C@H]2O[C@H](c3ccccc3)C=C[C@@H]2Oc2ccc(OC)cc2)cc1`, the composite z-score was -0.0127. Under `CCOC(=O)[C@H](CC(C)C)NC(=O)CCC1CC(OC(=O)NCc2ccc3c(c2)OCO3)CC2(CCCC(COC(=O)NCc3cccc(C(F)(F)F)c3)O2)O1` (stereo not given in full) stands 0.348. Under `O=C1OCCC=C1C(O)CCc1ccccc1` (stereo not given) stands 0.716. As to `COC(=O)[C@@H]1CC[C@H](C)[C@@H](c2ccc(C)cc2)N1C(=O)c1ccc(C=NO[C@H](C)c2cn([C@H](CO)Cc3ccccc3)nn2)cc1`, the composite z-score was determined as 0.658. Under `COC(=O)CC=C[C@@H](C)[C@H](OCc1cccc(-c2ccccc2)c1)C1CCCCC1` stands 0.881. In the case of `CC(C)CON=C1C[C@@H](O)[C@@H](O)[C@@H]2[C@@H]3C(=O)N(c4ccc(F)cc4F)C(=O)[C@@H]3CC[C@H]12` it was 0.37; in that of `C#CCCCON=C1C[C@@H](O)[C@@H](O)[C@@H]2[C@@H]3C(=O)N(CC)C(=O)[C@@H]3CC[C@@H]12`, 0.555; in that of `CCOC(=O)CCN1C(=O)[C@H]2[C@H]3[C@H](O)[C@H](O)CC(=NNC(=O)OCc4ccccc4)[C@@H]3CC[C@H]2C1=O`, 0.791.

For the compound `CCCNC(=O)OC[C@H]1O[C@H](CCON=C(C)CCN2CCCc3nc(C)c(C)cc32)C=C[C@@H]1Oc1ccc(OC)cc1`, the composite z-score came out at 0.527.

`CC(C)=CCCC(C)=CCON=C1C[C@@H](O)[C@@H](O)[C@@H]2[C@@H]3C(=O)N(c4ccc(F)cc4F)C(=O)[C@@H]3CC[C@@H]12`: the composite z-score worked out at 0.542.

On to `Cc1ccc(S(=O)(=O)OC[C@H]2CN3[C@H](c4ccc(Br)cc4)[C@@H](C)CC[C@H]3C(=O)O2)cc1`, for which the composite z-score is 0.564.

Values taken from PubChem BioAssay.
